Bioassay records deposited in PubChem BioAssay by several laboratories.
CYP2C19 activ = human CYP2C19 activators, primary screen, biochemical, luminescence. Cytochrome P450 2C19 (Homo sapiens), P33261. recombinant CYP2C19, luciferin-H EGE luminescence; stronger effect = higher value; 0 = fully inhibited enzyme, 1 = untreated enzyme. activation factor at 5 µM. 96,000 tested, under 10 active. AID 1025, 2008;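 active means activation factor of at least 2 at 5 µM in the primary screen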
Target sequence (P33261 whole entry, looked up): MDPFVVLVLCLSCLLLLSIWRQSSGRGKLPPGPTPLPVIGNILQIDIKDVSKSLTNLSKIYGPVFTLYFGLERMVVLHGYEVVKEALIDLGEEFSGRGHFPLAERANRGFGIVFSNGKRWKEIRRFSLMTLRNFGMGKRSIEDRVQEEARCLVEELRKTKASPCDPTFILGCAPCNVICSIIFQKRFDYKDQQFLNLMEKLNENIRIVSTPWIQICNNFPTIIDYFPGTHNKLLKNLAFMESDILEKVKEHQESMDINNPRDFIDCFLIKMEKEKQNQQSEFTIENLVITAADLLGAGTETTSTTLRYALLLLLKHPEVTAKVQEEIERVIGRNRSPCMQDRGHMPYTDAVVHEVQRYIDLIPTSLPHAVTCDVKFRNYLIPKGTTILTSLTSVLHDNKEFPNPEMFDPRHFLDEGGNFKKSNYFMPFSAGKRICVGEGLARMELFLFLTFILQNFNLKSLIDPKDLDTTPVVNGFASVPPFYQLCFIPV
CYP2C9 activ = human CYP2C9 activators, primary screen, biochemical, luminescence; activation factor at 5 µM; recombinant CYP2C9, luciferin-H conversion; stronger effect = higher value; factor 1 = untreated enzyme, 0 = blocked; Cytochrome P450 2C9 (Homo sapiens), P11712; 96,000 tested, 1.4% active;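 active means activation factor of 2 or more for CYP2C9 at a 5 µM dose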
Cav32 inh = Cav3.2 calcium influx blockers – cell-based, Fluo-4 calcium fluorescence, FDSS, MLSMR library, primary screen; Voltage-dependent T-type calcium channel subunit alpha-1H (Homo sapiens), O95180; Cav3.2-expressing cells; stronger effect = lower value; B-score at 10 µM; 100,000 tested, 4% active;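 active means single-dose well whose peak fluorescence ratio is a statistical outlier from its plate by either plate-standardised score or position-corrected B-score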
CYP2C19 inhib = blockers of cytochrome P450 2C19 activity – biochemical, luminescence, ADME assay, primary screen; CYP2C19 Supersomes, luciferin-H EGE luminescence, 30 min; 96,000 tested, 21% active; inhibition, % at 5 µM; AID 778, 2007;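 active means CYP2C19 inhibition above a set limit at 5 µM in the primary screen, cut at about 50% in these data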
CYP2C9 inh = blockers of cytochrome P450 2C9 activity – biochemical, luminescence, ADME assay, primary screen | inhibition, % at 5 µM | P11712 | CYP2C9 Supersomes, luciferin-H conversion | 96,000 tested, 20% active;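 active means blocking of liver enzyme CYP2C9 beyond about 50% at 5 µM, limit read from the data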
Large screens that a line does not name were inactive. Rows were chosen to be rich in hits. Some 27% of all compounds tested hit in one or more screens of this group.

COC(=O)CSc1ccc(-c2nc3ccc(C)cc3[nH]2)cn1	none
O=C(O)C[C@H]1c2ccccc2S(=O)(=O)N1C1CCCC1	none (no result: CYP2C19 activ, CYP2C9 activ, CYP2C19 inhib, CYP2C9 inh)
COc1ccc(-c2cc(-c3ccccc3)nc3ncnn23)cc1	none (no result: CYP2C19 activ, CYP2C9 activ, CYP2C19 inhib, CYP2C9 inh)
OC(COc1ccc(C2C=CCC2)cc1)CN1CCCCC1 (stereo unspecified)	none
O=C(CCCC(=O)N1CCN(c2ccccc2F)CC1)N1CCN(c2ccccc2F)CC1	none
Cc1cccc(NC(=O)CN(c2ccc(C(C)C)cc2)S(=O)(=O)c2c(C)nn(C)c2C)n1	CYP2C19 inhib 96, CYP2C9 inh 97
CCC(C)(C)NC(=O)CN(C(=O)CNS(=O)(=O)c1ccccc1)c1ccccc1	none
O=C(N/N=C/c1ccc2cccc(OCc3ccccc3)c2n1)c1ccc(Br)cc1	Cav32 inh -4
CCCCNC(=O)c1ccc(CNc2c(N3CCC(C(=O)OCC)CC3)c(=O)c2=O)cc1	none (no result: CYP2C19 activ, CYP2C9 activ, CYP2C19 inhib, CYP2C9 inh)
CCc1c(C)[nH]c2ccccc2c1=O	CYP2C9 activ 4.7 (no result: Cav32 inh)
CC(C)Cc1ccc(S(=O)(=O)N2CCCC2)cc1	CYP2C19 inhib 90.9, CYP2C9 inh 78.2
CCN1C=CC(=C2C(=O)c3ccccc3C2=O)C=C1	none
Cc1nc2ccc(C(=O)N3CCN(c4ccccn4)CC3)cc2s1	none
C=CCn1c(N)cc(=O)nc1SCC(=O)NC(C)c1ccccc1 (stereo unspecified)	CYP2C19 inhib 52
CCC/C(O)=C1\C(=O)CCCC1=NCCCCCC(=O)O	none
CC(=O)C1=C(O)C(=O)N(c2ccc(S(N)(=O)=O)cc2)C1c1ccc([N+](=O)[O-])cc1 (stereo unspecified)	CYP2C9 inh 90
CCOC(=O)Nc1cccc(NC(=O)c2cc(OC)cc(OC)c2)c1	none (no result: CYP2C19 activ, CYP2C9 activ, CYP2C19 inhib, CYP2C9 inh)
CCOC(=O)N1CCN(C(=O)c2cc(C)no2)CC1	CYP2C19 inhib 71.2 (no result: Cav32 inh)
Cc1ccc(CN2CCC(C(=O)NCCC(C)C)CC2)o1	none
CCc1nnc(NC(=O)c2ccc(S(=O)(=O)N(CC)Cc3ccccc3)cc2)o1	Cav32 inh -4.45, CYP2C9 inh 95.1
Cn1nnnc1SCC(=O)N1CCN(c2cccc(Cl)c2)CC1	CYP2C19 inhib 72 (no result: Cav32 inh)
CSc1nncn1/N=C/c1ccccc1F	CYP2C9 inh 58
COc1ccc(F)cc1S(=O)(=O)Nc1ccc(C)cc1	CYP2C9 inh 57
COCCOCC(O)CN1CCN(c2ccc(C)cc2)CC1 (stereo unspecified)	none
Cc1ccc(S(=O)(=O)N/N=C/c2ccc(C(=O)O)cc2)cc1	none
O=C1C[C@@H](c2ccccc2)Oc2cc(O)cc(O)c21	none (no result: CYP2C19 activ, CYP2C9 activ, CYP2C19 inhib, CYP2C9 inh)
O=C(c1ccc(F)cc1)C1CCN(C(=O)c2ccncc2)CC1	CYP2C19 inhib 98, CYP2C9 inh 97
C=CCn1c(=O)c2ccccc2n2c(SC(C)C(=O)Nc3nc(-c4ccccc4)cs3)nnc12 (stereo unspecified)	none (no result: CYP2C19 activ, CYP2C9 activ, CYP2C19 inhib, CYP2C9 inh)
Oc1ccccc1-c1cc(-c2ccco2)[nH]n1	CYP2C9 inh 51
Cn1c(=O)[nH]c(=O)c2c1nc(Br)n2CCCO	none
CC(C)C(NC(=O)c1ccccc1)c1nnc(SCC(=O)Nc2nccs2)n1C (stereo unspecified)	none
COc1ccc(C(=O)Nc2ccc(Cl)cc2C(=O)NCc2ccco2)cc1OC	CYP2C9 inh 63
CC1CN(S(=O)(=O)c2ccc(NC(=O)CCCN3C(=O)c4ccccc4C3=O)cc2)CC(C)O1 (stereo unspecified)	CYP2C9 inh 50
CCOc1ccc(S(=O)(=O)Nc2ccccc2SC)cc1	CYP2C19 inhib 67
O=S(=O)(c1cnc[nH]1)N1CCCCCC1	none
O=C1C2Sc3[nH]c(=O)sc3C(c3ccccc3)C2C(=O)N1c1ccccc1 (stereo unspecified)	CYP2C19 inhib 57
COCCn1c(N)c(C#N)c2nc3ccccc3nc21	none
Cc1nc2ccc(NS(=O)(=O)c3c(C)c(C)cc(C)c3C)cc2s1	CYP2C9 inh 74
CSc1cc(-c2ccccc2)n(Cc2ccccc2Cl)c(=O)c1C#N	CYP2C9 inh 61
CCC1(C)Cc2c(sc3nnn(CC(=O)Nc4cccc5ccccc45)c(=O)c23)CO1 (stereo unspecified)	CYP2C9 inh 59.5
COC(=O)c1ccc(CSc2ncnc3c2nnn3-c2ccc(F)cc2)o1	none
Cc1ccc(NC(=O)CC(O)(C(F)(F)F)C(F)(F)F)c(Br)c1	CYP2C19 inhib 87, CYP2C9 inh 86
COC(=O)c1c(NC(=O)c2c(-c3ccccc3Cl)noc2C)sc2c1CCC2	CYP2C19 inhib 74, CYP2C9 inh 98 (no result: Cav32 inh)
O=C(O)c1oc2ccc(Br)cc2c1-n1cccc1	none
Cc1csc2nc(CNC(=O)C3CC=CCC3C(=O)O)cn12 (stereo unspecified)	none
Cc1onc(-c2ccccc2Cl)c1C(=O)Nc1nnc(Cc2ccc(Cl)cc2)s1	CYP2C9 inh 88
Clc1ccc(Cn2cc(Br)cn2)cc1Cl	CYP2C19 inhib 72.4 (no result: Cav32 inh)
Oc1ccccc1-c1cc(-c2ccccc2Cl)[nH]n1	none
COc1cc(NC(=O)C2CCCN(S(=O)(=O)c3cnc[nH]3)C2)cc(OC)c1 (stereo unspecified)	CYP2C9 inh 88.4
COC(=O)c1sccc1NS(=O)(=O)c1ccc(OC)cc1	none
O=C(NCCC(=O)N1CCNC1=O)OCc1ccccc1	none
Cc1ccc(-c2nnn(CC(=O)N(Cc3ccco3)C(C(=O)NC3CCCC3)c3cccs3)n2)o1 (stereo unspecified)	none (no result: CYP2C19 activ, CYP2C9 activ, CYP2C19 inhib, CYP2C9 inh)
COC(=O)C(NC(C)=O)(Nc1nc2c(C)cc(C)cc2s1)C(F)(F)F (stereo unspecified)	Cav32 inh -4.3, CYP2C19 inhib 92, CYP2C9 inh 99
CC(C)(C)[C@H]1C=C(C(=O)N2CCN(Cc3ccccc3)CC2)O[C@@H](OCc2ccc(CO)cc2)C1	none (no result: CYP2C19 activ, CYP2C9 activ, CYP2C19 inhib, CYP2C9 inh)
Cc1ccc(S(=O)(=O)Nc2ccc3nc(C)sc3c2)cc1	CYP2C9 inh 79
Nn1c(SCC(=O)Nc2ccc(S(=O)(=O)N3CCCC3)cc2)nnc1C(F)(F)F	none
COC(=O)c1ccc(/C(O)=C(\C#N)c2nc3ccccc3s2)cc1	CYP2C9 inh 58
Cc1ccc(S(=O)(=O)Nc2ccc3nc(N)sc3c2)cc1	CYP2C19 inhib 99, CYP2C9 inh 95
O=C(COc1ccc(Cl)cc1)N/N=C/CCc1ccccc1	CYP2C19 inhib 51.8
N#Cc1c(C(F)(F)F)cc(-c2ccccc2)nc1SCc1nc(N)nc(N2CCOCC2)n1	CYP2C19 inhib 81, CYP2C9 inh 80
O=C(C1CCN(c2nnc(-n3cccc3)s2)CC1)N1CCOCC1	none
